Data published in PubChem BioAssay (Tox21).
Values joined by “and” are separate entries in the source; they are usually repeats but may differ in a detail not shown here. Equal entries are not always repeated. Results filed as inconclusive are left out. Entries that show only a call come without a potency. Some structures have more than one record in an assay (separate samples or runs), and their calls can disagree. Active and inactive are the calls of the source. The call rests on the fitted dose curve; in most records, active means well fitted curve in the direction sought with a large enough effect in the repeat runs; inconclusive means weak or mixed curves; inactive means no such curve, though single readings can be large; an effect the other way counts as inactive or inconclusive.

Key:
[1] = A CellTox Green Cytotoxicity Assay to monitor cytotoxicity in HEK293 cells - 40 hour (AID 1224871); conditions: CellTox Green fluorescence; series mostly up to 76.8 µM; further: nearly all actives have a fitted effect of over 45% in size; further: potency means the concentration at half of the fitted maximal effect
Outline: (§1)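 Dead-cell fluorescence measured kinetically: asymmetric cyanine dye, HEK293, 600 cells/well, 5 h settle, 23 nL cpd/DMSO, 37 C, reads 0–40 h every 8 h.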

[2] = qHTS RealTime-Glo MT Cell Viability Assay in HEK293 cells - 16 hour (AID 1224872); conditions: RealTime-Glo luminescence; series mostly up to 76.8 µM; further: nearly all actives have a fitted effect of over 50% in size; further: potency means the concentration at half of the fitted maximal effect
Outline: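 Luminescence generated by NanoLuc from substrate produced by living HEK293 cells served as the viability signal. Each value reflects the reading at its stated time point during continuous 40 h compound exposure at 37 C.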

[3] = qHTS RealTime-Glo MT Cell Viability Assay in HEK293 cells - 40 hour (AID 1224874); conditions: RealTime-Glo luminescence; max response: stronger effect = lower value; further: nearly all actives have a fitted effect of over 50% in size; further: potency means the concentration at half of the fitted maximal effect
Outline: (§2)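 600 HEK293 cells per well, dispensed already mixed with RealTime-Glo MT reagents. Compound dosing came 5 h later. The same wells were read for luminescence at 0, 8, 16, 24, 32 and 40 h of exposure at 37 C.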

[4] = A CellTox Green Cytotoxicity Assay to monitor cytotoxicity in HEK293 cells - 24 hour (AID 1224875); conditions: CellTox Green fluorescence; series mostly up to 76.8 µM; further: nearly all actives have a fitted effect of over 45% in size
Outline: as §1

[5] = A CellTox Green Cytotoxicity Assay to monitor cytotoxicity in HepG2 cells - 16 hour (AID 1224876); conditions: CellTox Green fluorescence; series mostly up to 76.8 µM; further: nearly all actives have a fitted effect of over 45% in size; further: potency means the concentration at half of the fitted maximal effect
Outline: (§3)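 First, HepG2 cells (600/well) mixed with reagent were plated; second, after 5 h at 37 C they received compounds via pintool; third, fluorescence was measured at 0 h through 40 h at 8 h intervals.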

[6] = qHTS RealTime-Glo MT Cell Viability Assay in HepG2 cells - 32 hour (AID 1224877); conditions: RealTime-Glo luminescence; series mostly up to 76.8 µM; further: nearly all actives have a fitted effect of over 55% in size; further: potency means the concentration at half of the fitted maximal effect
Outline: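 Tox21 10K library screened in qHTS format on HepG2 cells carrying RealTime-Glo reagents. Compounds were added after a 5 h preincubation, and the luminescent signal from continuous culture was measured repeatedly during 40 h treatment.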

[7] = A CellTox Green Cytotoxicity Assay to monitor cytotoxicity in HepG2 cells - 24 hour (AID 1224878); conditions: CellTox Green fluorescence; series mostly up to 76.8 µM; further: nearly all actives have a fitted effect of over 45% in size; further: potency means the concentration at half of the fitted maximal effect
Outline: as §3

[8] = A CellTox Green Cytotoxicity Assay to monitor cytotoxicity in HepG2 cells - 40 hour (AID 1224879); conditions: CellTox Green fluorescence; series mostly up to 76.8 µM; further: nearly all actives have a fitted effect of over 40% in size; further: potency means the concentration at half of the fitted maximal effect
Outline: as §3

[9] = qHTS RealTime-Glo MT Cell Viability Assay in HEK293 cells - 0 hour (AID 1224880); conditions: RealTime-Glo luminescence; series mostly up to 76.8 µM
Outline: as §2

[10] = qHTS RealTime-Glo MT Cell Viability Assay in HepG2 cells - 8 hour (AID 1224873); conditions: RealTime-Glo luminescence; series mostly up to 76.8 µM; further: nearly all actives have a fitted effect of over 55% in size; further: potency means the concentration at half of the fitted maximal effect
Outline: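 HepG2 cells (600/well) mixed with RealTime-Glo MT reagent, settled 5 h at 37 C/5% CO2 before compound addition. Nonlytic NanoLuc luminescence from viable-cell prosubstrate reduction read repeatedly during 40 h treatment at 37 C.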

| SMILES | Potency [1] | Potency [2] | max response [3] | Potency [4] | Potency [5] | Potency [6] | Potency [7] | Potency [8] | outcome [9] | Potency [3] | Potency [10] |
| --- | --- | --- | --- | --- | --- | --- | --- | --- | --- | --- | --- |
| CCNc1nc(Cl)nc(NCC)n1 | inactive | inactive | -0.397% (inactive) and 5.74% (inactive) and 5.58% (inactive) | inactive | inactive | inactive | inactive | inactive | inactive |  |  |
| CCC(=O)C(CC(C)N(C)C)(c1ccccc1)c1ccccc1 (stereo not drawn) | inactive | inactive |  | inactive | inactive | inactive | 39.1 µM (active) and inactive | 43.8 µM (active) and 48.6 µM (active) | inactive | 24.4 µM (active) |  |
| CC[N+](CC)(CC)CC | inactive | inactive | 2.86% (inactive) and 1.18% (inactive) and -0.431% (inactive) | inactive | inactive | inactive | inactive | inactive | inactive |  | inactive |
| O=c1[nH]c(=O)n(Cl)c(=O)n1Cl | inactive | inactive | 3.74% (inactive) and 3.92% (inactive) and 2.88% (inactive) | inactive | inactive | inactive | inactive | inactive | inactive |  | inactive |
| CCCCCC[n+]1ccccc1 | inactive | inactive | -3.16% (inactive) | inactive | inactive | inactive | inactive | inactive | inactive | 27.8 µM (active) [middle of 5 runs] |  |
| CCCCCCCCCCCC(=O)O | inactive | inactive | 0.697% (inactive) and -0.0798% (inactive) and 0.587% (inactive) | inactive | inactive | inactive | inactive | inactive | inactive |  | inactive |
| CCCn1cc[n+](C)c1 | inactive | inactive | 9.61% (inactive) and -4.66% (inactive) and 2.37% (inactive) | inactive | inactive | inactive | inactive | inactive | inactive |  | inactive |
| CCCCCCCCCCCCCCCCn1cc[n+](C)c1 | inactive and 19.7 µM (active) and 24.6 µM (active) | inactive and 24.8 µM (active) and 24.6 µM (active) | 12.2% (inactive) |  | inactive and 49.4 µM (active) and 39 µM (active) | inactive and 49.4 µM (active) and 34.8 µM (active) | inactive and 44 µM (active) and 24.6 µM (active) |  | inactive | 7.93 µM (active) and 4.4 µM (active) and 2.76 µM (active) |  |
| CCn1cc[n+](C)c1C | inactive | inactive | -4.04% (inactive) and 1.14% (inactive) and -16.1% (inactive) | inactive | inactive | inactive | inactive | inactive | inactive |  |  |
| CCCC[N+]1(C)CCCCC1 | inactive | inactive | -0.0247% (inactive) [middle of 5 runs] | inactive | inactive | inactive and 48.8 µM (active) | inactive | inactive | inactive |  |  |
| Nc1ccc(-c2ccc(N)c(Cl)c2)cc1Cl | inactive and 43.6 µM (active) | 24.5 µM (active) |  |  | inactive and 43.6 µM (active) | inactive and 49 µM (active) | inactive and 27.5 µM (active) | 15.6 µM (active) and 12.9 µM (active) and 27.5 µM (active) | inactive | 12.4 µM (active) and 14.4 µM (active) and 12.3 µM (active) | inactive and 43.6 µM (active) |
| O=C(O)c1nc(Cl)ccc1Cl | inactive | inactive | 3.62% (inactive) and 10.3% (inactive) and 7.66% (inactive) | inactive | inactive | inactive | inactive | inactive | inactive |  | inactive |
| N#CS | inactive | inactive | 6.52% (inactive) [middle of 4 runs] | inactive | inactive | inactive | inactive | inactive | inactive |  | inactive |
| O=C(O)C(Cl)Cl | inactive | inactive | 5.65% (inactive) [middle of 4 runs] | inactive | inactive | inactive | inactive | inactive | inactive |  | inactive |
| O=C(O)CC(O)(CC(=O)O)C(=O)O | inactive | inactive | 6.24% (inactive) and 7.96% (inactive) and 3.83% (inactive) | inactive | inactive | inactive | inactive | inactive | inactive |  | inactive |
| Cc1cc(Cl)ccc1OCC(=O)O | inactive | inactive | 23.3% (inactive) and 12.2% (inactive) and 10.9% (inactive) | inactive | inactive | inactive | inactive | inactive | inactive |  | inactive |
